Laboratory results reported in PubChem BioAssay.

The molecules below were run against Follistatin-related protein 3 (Homo sapiens) (UniProt O95633) (assay: FSTL3 binders on small-molecule microarrays, primary screen, biochemical, small-molecule microarray, 635 nm fluorescence (AID 1105;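 also: score merges emission near 667 nm and signal to noise per printed spot across three slides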)). Settings: FSTL3 binding, higher = more signal.
Chain of Follistatin-related protein 3 (Homo sapiens) (O95633 whole entry, looked up): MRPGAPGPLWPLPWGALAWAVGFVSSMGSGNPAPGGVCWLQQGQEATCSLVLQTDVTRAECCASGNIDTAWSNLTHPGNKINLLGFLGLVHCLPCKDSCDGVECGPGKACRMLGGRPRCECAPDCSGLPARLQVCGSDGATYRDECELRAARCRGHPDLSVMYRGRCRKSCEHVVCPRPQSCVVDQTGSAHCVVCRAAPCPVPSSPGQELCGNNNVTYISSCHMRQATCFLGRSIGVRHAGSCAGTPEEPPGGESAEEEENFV
COc1ccc(OC[C@@H]2CC3[C@@H](c4ccc(Br)cc4)[C@H](C)CC[C@H]3C(=O)O2)cc1 (stereo partly specified) showed a composite z-score of 0.354. COC(=O)[C@H](C)NC(=O)CCC1CC(OC(=O)NCCc2ccc(F)cc2)CC2(CCCC(COC(=O)NCC3CCCCC3)O2)O1 (stereo partly specified) gave a composite z-score of 1.08. COC(=O)[C@H](C)NC(=O)CCC1CC(OC(=O)NCc2cccc3ccccc23)CC2(CCCC(COC(=O)NCCC(C)C)O2)O1 (stereo partly specified) was tested, and the composite z-score was 0.463. Work on O=C1[C@H]2[C@H]3[C@H](O)[C@H](O)CC(=NOC[C@@H](O)COCc4ccco4)[C@@H]3CC[C@H]2C(=O)N1c1cccc(Oc2ccccc2)c1 yielded a composite z-score of -0.213. CCOC(=O)NN=C1C[C@@H](O)[C@@H](O)[C@@H]2[C@@H]3C(=O)N(C[C@@H]4CCCO4)C(=O)[C@@H]3CC[C@H]12 was tested, and the composite z-score was 0.264. For C[C@@H](c1ccccc1)N1C(=O)[C@H]2[C@H]3[C@H](O)[C@H](O)CC(=NOCc4ccccc4)[C@@H]3CC[C@H]2C1=O, the composite z-score was -0.909. With CCOC(=O)[C@H](Cc1ccccc1)NC(=O)CCC1CC(OC(=O)NCc2ccc3c(c2)OCO3)CC2(CCCC(COC(=O)NCCOc3ccccc3)O2)O1 (stereo partly specified) the composite z-score was 1.31. C[C@H]1CC[C@H]2C(=O)N[C@H](Cc3ccccc3)C(=O)N2[C@@H]1c1ccccc1 showed a composite z-score of 0.185. CCN1C(=O)[C@H]2[C@H]3[C@H](O)[C@H](O)CC(=NOCC[C@@H]4C=C[C@H](OC(C)=O)[C@@H](COC(C)=O)O4)[C@@H]3CC[C@H]2C1=O showed a composite z-score of 0.38. CCCNC(=O)OC[C@H]1O[C@H](CCON=C[C@@H](NS(=O)(=O)c2ccc(C)cc2)[C@H](C)C=CCC(=O)OC)C=C[C@@H]1Oc1ccc(OC)cc1 was tested, and the composite z-score was -0.293. In the case of C#CCCCON=C1C[C@@H](O)[C@@H](O)[C@@H]2[C@@H]3C(=O)N(C[C@@H]4CCCO4)C(=O)[C@@H]3CC[C@H]12, the composite z-score is reported as 0.457. For CC(C)CON=C1C[C@@H](O)[C@@H](O)[C@@H]2[C@@H]3C(=O)N(c4ccc(F)cc4F)C(=O)[C@@H]3CC[C@@H]12, the composite z-score was 0.598. With O=C1C=C[C@@H](O)[C@@H]2[C@@H]3C(=O)N(Cc4ccccc4)C(=O)[C@@H]3CC[C@@H]12 the composite z-score was 0.353. CC1(C)O[C@H]2OC([C@H](O)CON3C(=O)c4ccccc4C3=O)[C@H](O)[C@H]2O1 (stereo partly specified) showed a composite z-score of 0.205. Work on C[C@H]1CC[C@H]2C(=O)OC(COc3ccc(C(C)(C)C)cc3)CN2[C@@H]1c1ccc(Br)cc1 (stereo partly specified) yielded a composite z-score of 0.58. For CC1(C)O[C@H]2O[C@H]([C@H](O)CON=C3[C@H]4CCn5c(=O)n(-c6ccccc6)c(=O)n5[C@H]4[C@H](O)[C@@H]4O[C@H]34)[C@H](O)[C@H]2O1, the composite z-score was 0.422. In the case of CC(C)=CCCC(C)=CCON=C1C[C@@H](O)[C@@H](O)[C@@H]2[C@@H]3C(=O)N(c4cccc(Oc5ccccc5)c4)C(=O)[C@@H]3CC[C@H]12, the composite z-score is reported as 0.751. CCOC(=O)[C@H](Cc1ccccc1)NC(=O)CCC1CC(OC(=O)NCc2cccc3ccccc23)CC2(CCCC(COC(=O)NCc3ccc4c(c3)OCO4)O2)O1 (stereo partly specified) was tested, and the composite z-score was 0.224. Molecule CCCC[C@H]1CN2[C@@H](CC[C@@H](C)[C@@H]2c2ccc(Br)cc2)C(=O)O1 has a composite z-score of 0.562. Molecule CCOC(=O)[C@H](CC(C)C)NC(=O)CCC1CC(OC(=O)NCc2ccc3c(c2)OCO3)CC2(CCCC(COC(=O)NCCOc3ccccc3)O2)O1 (stereo partly specified) has a composite z-score of 1.22. CCOC(=O)NN=C1C[C@@H](O)[C@@H](O)[C@@H]2[C@@H]3C(=O)N(CC)C(=O)[C@@H]3CC[C@H]12 was tested, and the composite z-score was -0.188. COc1ccc(COC(=O)NN=C2C[C@@H](O)[C@@H](O)[C@@H]3[C@@H]4C(=O)N([C@@H](C)c5ccccc5)C(=O)[C@@H]4CC[C@@H]23)cc1 gave a composite z-score of 0.192. For CCN1C(=O)[C@H]2[C@H]3[C@H](O)[C@H](O)CC(=NO[C@H](C)c4cn([C@@H]5COC[C@H]5O)nn4)[C@@H]3CC[C@H]2C1=O, the composite z-score was -0.169. C[C@@H]1CC[C@H]2C(=O)O[C@@H](COc3ccc(C(C)(C)C)cc3)CN2[C@H]1c1ccc(Br)cc1 gave a composite z-score of 0.0224. CO[C@H]1COC(=O)CC=C[C@@H](C)COC(=O)[C@H]2CCCN2C(=O)CC=C[C@H]1C showed a composite z-score of 1.45. CC(CCN1CCCc2nc(C)c(C)cc21)=NO[C@@H](C)c1cn([C@H](CO)Cc2ccccc2)nn1 showed a composite z-score of 0.698.
